Screens: PubChem BioAssay, National Center for Advancing Translational Sciences (NCATS)
Rows were chosen to be rich in hits. Some 0.8% of all compounds tested hit in one or more screens of this group.
TRHR agonist-1: agonists of human TRH receptor. TRHR cells, calcium flux fluo-8, FDSS agonist mode. P34981. 0.18% of 360,000 active. AID 493084. activation, % at 2 µM; in the data active means activation above about 30%; further: 0% is about no effect
Target sequence (P34981 whole entry, looked up): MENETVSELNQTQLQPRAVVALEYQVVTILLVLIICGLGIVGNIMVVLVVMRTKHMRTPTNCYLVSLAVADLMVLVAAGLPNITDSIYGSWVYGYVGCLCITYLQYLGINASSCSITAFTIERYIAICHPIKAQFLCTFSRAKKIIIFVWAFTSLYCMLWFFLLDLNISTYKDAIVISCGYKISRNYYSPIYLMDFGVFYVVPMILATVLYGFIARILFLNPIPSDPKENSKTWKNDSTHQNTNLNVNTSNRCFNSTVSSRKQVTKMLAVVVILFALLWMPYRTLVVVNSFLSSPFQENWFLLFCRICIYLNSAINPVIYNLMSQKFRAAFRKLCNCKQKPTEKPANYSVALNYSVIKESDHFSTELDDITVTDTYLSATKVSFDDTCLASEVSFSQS
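TRHR-expressing cells, plated overnight in medium with 10% serum, were loaded with fluo-8 calcium dye at room temperature. After a 10 s baseline, library compound was pin-added and calcium release was recorded kinetically (ex 480/em 530) as agonist response.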
TRPML1 blocker: human mucolipin-1 channel inhibition | TRPML1-inducible cells, Ca2+ dye fluorescence, FDSS; stronger effect = lower value; inhibition of EC80 agonist-evoked calcium signal | activity change, negative = inhibition, % (concentration not given with the values) | Q9GZU1 | 0.02% of 390,000 active; in the data active means activity change below about -50%; inconclusive means between about -30% and that limit;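 further: stimulus is agonist 54-4 at its EC80 concentration; on the % scale 0 is the no-effect control and ±100 the full control effect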
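Calcium fluorescence in TRPML1-DL cells induced overnight with Tet: a 110 s read after compound pin addition, then a 110 s antagonist read after challenge with 54-4 at 4 uM final (EC80).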
TRHR enhancer-1: allosterically enhances the human TRH receptor; TRHR cells, fluo-8 calcium fluorescence, EC20 TRH enhancement; enhancement, % at 2 µM; 0.66% of 360,000 active; P34981; in the data active means enhancement above about 30%; further: 0% is about no effect
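Enhancer read-out: after compound pinning and an initial kinetic agonist-mode read, an EC20 of TRH (10 nM final) was injected and fluo-8 calcium signal (Ex 480/Em 530) followed at 1 s/cycle for 100 cycles in TRHR-expressing cells.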
Glioma ERSR ind: induces the endoplasmic reticulum stress response in human glioma cells; U87-MG GRP78 promoter luciferase reporter, 16 h; Potency, µM, for inactives: at the highest dose activation, usual class: activators; 0.02% of 420,000 active; AID 602332; further: potency means the concentration at half of the fitted maximal effect; series mostly up to about 76 µM; % of control where 0% means no effect; nearly all actives have a fitted effect of over 35% in size
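ERSR induction read as luciferase luminescence (Bright-Glo, 10 min at room temperature) in stably transfected human U87-MG glioma cells exposed to compounds for 16 h, using GRP78 as sensor.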
TRPML1 agonist: human mucolipin-1 channel agonism; Q9GZU1; AID 624414; 0.12% of 410,000 active; activation, % (no concentration beside the values); TRPML1-expressing cells, Ca2+ dye fluorescence, FDSS; in the data active means activation above about 50%; inconclusive means mostly about 30% to 49%; further: 0% is about no effect
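Tet-induced TRPML1-DL cells, 1,500 per well, cultured overnight, were loaded with a no-wash Ca2+ dye for 45–90 min. Calcium fluorescence was recorded on the FDSS for 110 s after compound addition, before the EC80 agonist (4 uM 54-4) was added.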
TRHR enhancer-2: confirmation of human TRH receptor allosteric enhancers | shares compounds with TRHR enhancer-1 | TRH receptor cell assay, enhancer confirmation qHTS | activity change, negative = inhibition, % at 46.1 µM | 970 tested, under 10 active | AID 493076;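 further: compound effect scored on response to added TRH at EC20 of 10 nM; 0% is about no effect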
TRHR agonist-2: confirmation of human TRH receptor agonists; TRHR-expressing cells, agonist activation read-out; shares compounds with TRHR enhancer-1; Potency, µM (titrated, usually from 46.1 µM), for the others: at the top dose activation, actives largely listed as activators; 8% of 970 active; further: potency means the concentration at half of the fitted maximal effect; 0% is about no effect; nearly all actives have a fitted effect of over 75% in size
* marks the source's active call; other numbers are inactive results; ? = inconclusive; . = no result shown. Unless noted, the call rests on the fitted dose curve; in most records, active means well fitted curve in the direction sought with a large enough effect; inconclusive means small, poorly fitted or top-dose-only effect, or another doubt; inactive means no such curve, though single readings can be large; an effect the other way counts as inactive or inconclusive.

SMILES	TRHR agonist-1	TRPML1 blocker	TRHR enhancer-1	Glioma ERSR ind	TRPML1 agonist	TRHR enhancer-2	TRHR agonist-2
Cc1ccc2cc3c(NC(=O)C4CCCO4)nn(CC(C)C)c3nc2c1 (configuration not stated)	0	5	47*	1%	2	?	1%
Cc1ccc2c(c1)CN(CCNC(=O)c1ccc3nc(C)[nH]c3c1)CC(C)O2 (configuration not stated)	.	.	.	-4%	.	.	.
O=C(O)c1cccc(CSc2nc(-c3ccc(Cl)cc3)cc(C(F)(F)F)n2)c1	0	75	42*	-3%	1	-10	?
COc1cccc(C2=NC(C)(C)NC(c3ccccc3O)C2)c1 (configuration not stated)	1	-1	42*	?	0	0	0%
CN(Cc1cnn(C)c1)Cc1nc(COc2ccccc2)no1	1	-1	46*	0%	2	-2	0%
COc1ccc(OC)c(-c2cc(Cl)c3c(c2)CC(CNC(=O)c2cnn4cccnc24)O3)c1 (configuration not stated)	.	.	.	1%	.	.	.
CCCCCCC(O)C/C=C\CCCCCCCC(=O)O (configuration not stated)	.	.	.	-2%	.	.	.
Cc1cnc(C)c(-c2cccc3c2OC(CNC(=O)CN2C(=O)c4ccccc4C2=O)C3)n1 (configuration not stated)	.	.	.	-3%	.	.	.
COC(=O)c1cn([C@@H]2C[C@@H](C(=O)Nc3cccc(SC)c3)N(C3CCCC3)C2)nn1	.	.	.	17%	.	.	.
Cc1nn(-c2ccccc2)c2sc(C(=O)N3CCCCC3)cc12	0	8	6	8%	1	.	.
COc1cc(/C=C2\SC(=S)N(NS(=O)(=O)c3ccc(C)cc3)C2=O)ccc1O	36*	.	-5	1%	.	-3	?
COC(=O)CC#N	-1	0	2	-1%	0	.	.
C=CCNC(=O)c1c(N)n(-c2cccc(S(N)(=O)=O)c2)c2nc3ccccc3nc12	1	21	43*	-4%	-1	-3	?
COc1cc(/C=C2/C(=O)NN(c3cccc(C)c3)C2=O)ccc1OC(=O)c1ccco1	-1	-9	52*	7%	1	-14	3%
N#Cc1nc(COc2ccccc2)oc1NCCCn1ccnc1	0	4	57*	2%	-1	-5	1%
O=C(Nc1nccs1)OCc1ccccc1	.	18	.	2%	1	.	.
CCN1CCCC1CNC(=O)c1cnn(-c2nccc(-c3cccs3)n2)c1C(C)C (configuration not stated)	.	.	.	-4%	.	.	.
CC(C)Oc1ccc(/C=C(/NC(=O)c2ccccc2)C(=O)NC(Cc2ccccc2)C(=O)O)cc1 (configuration not stated)	0	20	-3	0%	2	.	.
CCOC(=O)c1cc(-c2ccccc2)n(CC(=O)NC(C)(C)C)c1C	-2	6	57*	-4%	1	-11	0%
Oc1c(Cl)cc(Cl)cc1/C=C/c1ccc2cccc(O)c2n1	42*	2	-10	-3%	17	?	?
COc1ccc(NC(=O)Cn2nnc(-c3ccccc3NS(=O)(=O)c3ccc(OC)cc3)n2)cc1	0	8	41*	-3%	0	5	0%
O=C(N1CCOCC1)N1CCC(n2nnc3cc(F)ccc32)CC1	0	-6	5	-6%	2	.	.
Cc1cc(-n2c(SCc3ccccc3F)nc3n[nH]c(C)c3c2=N)ccc1Cl	1	-7	54*	-3%	1	-11	1%
COc1cccc(/C=C2\SC(=S)N(C(C)C(=O)NC3C=CS(=O)(=O)C3)C2=O)c1 (configuration not stated)	0	-2	50*	2%	1	5	2%
COc1ccc2oc(=O)c(C(=O)NC3CCCCCC3)cc2c1	0	-4	51*	-4%	0	-2	-1%
SMILES	TRHR agonist-1	TRPML1 blocker	TRHR enhancer-1	Glioma ERSR ind	TRPML1 agonist	TRHR enhancer-2	TRHR agonist-2
O=C(c1ccnc(-n2cnnn2)c1)N1CCOc2ccc(C(O)CCc3ccccc3)cc2C1 (configuration not stated)	.	.	.	0%	.	.	.
COc1cccc(CN2CCC3(CCC(CNC(=O)c4cc(C)nn4C)O3)CC2)c1OC (configuration not stated)	.	.	.	-5%	.	.	.
COc1ccc(C2(C(=O)NC(C)C)CCCC2)cc1OC	0	3	52*	-3%	4	-5	0%
Cc1csc(C(C)N(C)C(=O)c2cnn(-c3nccc(-c4cc(C)sc4C)n3)c2C)n1 (configuration not stated)	.	.	.	0%	.	.	.
O=C(/C=C/c1cccc(O)c1)c1cccnc1	1	17	5	9%	1	.	.
Cc1ccc2nc(CSc3nnc4ccccn34)cc(=O)n2c1	0	-4	51*	2%	0	-7	-1%
OCCN1CCN(Cc2ccc3c(c2)CN(Cc2cccc4ncccc24)CCO3)CC1	.	.	.	-1%	.	.	.
Cc1ccccc1NC(=S)N(Cc1cccnc1)Cc1ccccc1Cl	-1	1	47*	-2%	0	?	6%
Cc1cc(C)c2nc3sc(=Cc4ccc(-c5ccccc5C(=O)O)o4)c(=O)n3c2c1	.	-3	.	-5%	8	.	.
CCC1CCCCN1S(=O)(=O)c1cc2c3c(c1)CC(=O)N3CCC2 (configuration not stated)	0	40	1	-2%	0	.	.
CCOC(=O)CN1C(=O)S/C(=C/C=C/c2ccc(N(C)C)cc2)C1=O	32*	-2	-6	-7%	?	-1	?
CCn1nc(C)cc1C(=O)NCCN1Cc2ccccc2OC(c2ccccc2F)C1 (configuration not stated)	.	.	.	-6%	.	.	.
Cc1cc(C(=O)NCCN2CCOCC2)ccc1[N+](=O)[O-]	1	-11	45*	-2%	0	0	-1%
Cc1ccc(C)c(S(=O)(=O)NCc2nc(N3CCCC3)c3cc(Cl)ccc3n2)c1	.	.	.	-4%	.	.	.
O=C(Nc1cccc(Cl)c1N1CCOCC1)c1ccc([N+](=O)[O-])o1	0	-21	48*	-5%	0	8	4%
COc1ccccc1N1C(C)=CC(=C(C#N)c2nc3ccccc3s2)C=C1C	46*	-12	-6	-1%	12	?	18µM*
CC(C)C[C@@H](NC(=O)[C@@H](COC(C)(C)C)NC(=O)[C@H](Cc1ccc(O)cc1)NC(=O)[C@@H](CO)NC(=O)[C@@H](Cc1c[nH]c2ccccc12)NC(=O)[C@@H](Cc1cnc[nH]1)NC(=O)[C@@H]1CCC(=O)N1)C(=O)N[C@H](CCCN=C(N)N)C(=O)N1CCC[C@H]1C(=O)NNC(N)=O	.	.	.	-4%	.	.	.
CCC(=O)Nc1ccc2nc3c(=O)n(C)c(=O)n(C)c3nc2c1	0	-6	3	-4%	2	.	.
COC(=O)c1cc(CNC(=O)c2ccccc2OC)cc(NC(=O)c2ccccc2F)c1	.	.	.	3%	.	.	.
CC(C)Oc1ccc(/C=C(/NC(=O)c2ccccc2)C(=O)NCCC(=O)O)cc1	0	15	47*	-8%	0	-2	0%
